Screens (PubChem BioAssay)
GCN5L2 inh – qHTS Assay for Inhibitors of GCN5L2. Histone acetyltransferase KAT2A (Homo sapiens), Q92830. GCN5L2 HAT assay, ThioGlo1 CoA-SH fluorescence. Potency, µM (series often up to 58.9 µM), without a hit: at the top dose activity change, negative = inhibition, usual class: inhibitors. 390,000 compounds, 0.21% hits. AID 504327, 2011
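qHTS, 1536-well. 20nM enzyme, pH 7.5 HEPES/EDTA/Tween-20 buffer; 15 min compound preinc., RT. Start: 75uM H3(1-25), 70uM AcCoA, 50uM ThioGlo1. Read Ex340/Em540 at t=0 (autofluorescence flag) and t=20 min.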
DT40 TDP1 no CPT – qHTS for Inhibitors of human tyrosyl-DNA phosphodiesterase 1 (TDP1): qHTS in cells in absence of CPT; DT40 Tdp1-/- hTDP1 cells, no CPT, ATP luminescence, 48 h; Potency, µM (doses to about 46.2 µM), inactives show at the highest dose activity change, negative = growth inhibition, actives largely listed as inhibitors; 420,000 compounds, 15% hits; also: nearly all actives have a fitted effect of over 55% in size
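DT40 Tdp1-/-;hTDP1 cells, no CPT (DMSO vehicle only), 400 cells/well; compounds pin-transferred; ≥48 hr, 37 °C; CellTiter-Glo 30 min RT dark, luminescence read.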
TDP1 cell CPT – qHTS for Inhibitors of human tyrosyl-DNA phosphodiesterase 1 (TDP1): qHTS in cells in presence of CPT; chicken DT40 Tdp1-/-;hTDP1 cells + 20 nM CPT, ATP luminescence, 48 h; 420,000 compounds, 12% hits; Potency, µM (titrated, usually from 46.2 µM), inactives show at the highest dose activity change, negative = growth inhibition, actives largely listed as inhibitors; AID 686979, 2013; also: nearly all actives have a fitted effect of over 55% in size
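Chicken DT40 Tdp1-/- cells complemented with human TDP1, 400 cells/well, exposed to compounds plus 20 nM camptothecin for at least 48 h at 37 C; viability read as ATP content by CellTiter-Glo luminescence.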
TDP1 inh – qHTS Assay for Inhibitors of Tyrosyl-DNA Phosphodiesterase (TDP1). 350,000 compounds, 0.28% hits. recombinant TDP1, AlphaScreen DNA substrate cleavage. Potency, µM (doses to about 130 µM), for the others: at the highest dose activity change, negative = inhibition, hits mostly inhibitors; also: nearly all actives have a fitted effect of over 40% in size
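Here, a 5' biotin and 3' phosphotyrosine-FITC DNA oligonucleotide reports Tdp1 activity: intact substrate bridges AlphaScreen beads, while cleavage leaves a 3' phosphate and drops signal. All incubations at room temperature.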
PLK1 PBD block – qHTS for Inhibitors of PLK1-PDB (polo-like kinase 1 - polo-box domain): Primary Screen. Serine/threonine-protein kinase PLK1 (Homo sapiens), P53350. Plk1 PBD binding of FITC phosphopeptide, fluorescence polarization. Potency, µM, for the others: max response, negative = inhibition, actives largely listed as inhibitors. 360,000 compounds, 2.8% hits. AID 720504, 2013; also: series mostly up to about 57 µM; nearly all actives have a fitted effect of over 65% in size
Target sequence (P53350 whole entry, looked up, the tested form may be a part): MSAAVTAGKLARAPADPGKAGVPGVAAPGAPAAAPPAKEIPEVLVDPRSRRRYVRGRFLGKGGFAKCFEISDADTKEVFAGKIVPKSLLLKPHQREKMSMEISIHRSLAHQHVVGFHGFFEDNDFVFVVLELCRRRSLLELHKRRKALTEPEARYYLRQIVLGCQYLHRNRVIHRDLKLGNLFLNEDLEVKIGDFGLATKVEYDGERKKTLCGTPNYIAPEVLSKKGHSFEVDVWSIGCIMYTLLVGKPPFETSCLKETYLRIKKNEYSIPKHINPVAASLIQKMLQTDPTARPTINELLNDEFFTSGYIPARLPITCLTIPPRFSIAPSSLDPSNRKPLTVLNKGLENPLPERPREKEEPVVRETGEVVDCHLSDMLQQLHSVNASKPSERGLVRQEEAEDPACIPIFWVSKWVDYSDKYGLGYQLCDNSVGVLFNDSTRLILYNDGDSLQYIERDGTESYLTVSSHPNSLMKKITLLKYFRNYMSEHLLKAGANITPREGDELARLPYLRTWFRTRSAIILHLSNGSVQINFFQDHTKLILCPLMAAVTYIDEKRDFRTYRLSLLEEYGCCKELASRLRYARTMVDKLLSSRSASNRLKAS
VDR inh – Inhibitors of the vitamin D receptor (VDR): qHTS; Vitamin D3 receptor (Homo sapiens), P11473; Potency, µM, inactives show max response, negative = inhibition, actives largely listed as inhibitors; 400,000 compounds, 0.93% hits; VDR-SRC2-3 peptide fluorescence polarization, 2 h
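Fluorescence polarization assay of small-molecule disruption of VDR binding to coregulator peptide SRC2-3. Compounds and controls pin-transferred, then read after 2 h incubation at ambient room temperature.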
* hit, by the source's call; ? = inconclusive; nt = not tested or not shown; [ ] = another dose, or the depositor's remark. The list is not random: actives were taken first. Their share in the collection is about 18%. Calls follow the shape of the dose curve; as a rule, active = well fitted curve in the direction sought with a large enough effect; inconclusive = small, poorly fitted or top-dose-only effect, or another doubt; inactive = no such curve, though single readings can be large; an effect the other way counts as inactive or inconclusive. % is scaled to controls: 0 for no effect and ±100 for the full control effect; potency is read from the fitted curve at half-maximal effect.

SMILES	GCN5L2 inh	DT40 TDP1 no CPT	TDP1 cell CPT	TDP1 inh	PLK1 PBD block	VDR inh
Cc1cccc(C)c1Nc1c(-c2ccccn2)nc2c(C)cccn12	-0.7%	25.9µM*	16.4µM*	14.7%	nt	3.0%
Cc1cc(CN2CCCCC2C(=O)Nc2ccc(Oc3cccnc3)cc2)oc1C (stereo not drawn)	-6.0%	?	?	6.1%	-1.4%	0.7%
CCCCNC(=O)Cc1c(O)c2ccccc2[nH]c1=O	-1.8%	-2.3%	1.8%	-5.1%	-2.5%	3.7%
Cn1c(=O)c2cc(C(=O)NCCCN3CCN(c4ccc(F)cc4)CC3)sc2c2ccccc21	1.4%	2.91µM*	?	2.3%	nt	-4.6%
CCCCCCSc1ccc(-c2nc3cnccn3c2NCCCC)cc1	?	20.6µM*	?	-12.8%	6.7%	-3.0%
CC(C)(C)CC(C)(C)Nc1c(-c2ccc(O)cc2)nc2cnccn12	nt	25.9µM*	18.4µM*	nt	-5.0%	1.2%
Cc1ccc(-c2nc(NCc3ccco3)c3ccccc3n2)cc1	1.1%	?	?	-2.2%	-5.0%	4.9%
O=C(NCCOc1ccccc1)C1Nc2ccc(C(F)(F)F)cc2C2c3ccccc3CC12 (stereo not drawn)	nt	?	?	nt	-10.6%	-22.5%
COc1cc2[nH]c3c(N4CCN(c5ccc(Cl)cc5)CC4)ncnc3c2cc1OC	-1.8%	18.4µM*	18.4µM*	3.2%	1.4%	8.1%
C#CCNC(=O)C1=C[C@H](c2csc3ccccc23)C[C@H](OCc2ccc(CO)cc2)O1	0.6%	16.4µM*	?	3.8%	-5.5%	-19.9%
CCOC(=O)C1=NN(C(C)=O)C2C(=O)N(CC)C(=O)C12 (stereo not drawn)	2.3%	3.9%	-4.0%	nt	-6.2%	-3.0%
COc1ccc(-n2c(=O)c(-c3ccc(Cl)cc3)nc3cnc(N4CCNCC4)nc32)cc1	-17.7%	11.6µM*	5.17µM*	nt	nt	-15.8%
CN(c1ccccc1C(=O)Nc1cccc(Br)c1)S(=O)(=O)c1ccccc1	-3.9%	?	?	nt	-9.9%	31.2%
Cc1cn(-c2cc(NC(=O)c3ccc(C)c(NC(=O)c4cccc(-c5cn[nH]c(=O)c5)c4)c3)cc(C(F)(F)F)c2)cn1	-14.1%	?	?	nt	-9.9%	12.9%
O=C(Nc1ccc(Cl)cc1)C1Cc2c(-c3cccc(F)c3)ccnc2O1 (stereo not drawn)	nt	18.4µM*	?	nt	1.8%	nt
COc1ccc(CC(N)c2csc(Nc3nccc(C(F)(F)F)n3)n2)cc1 (stereo not drawn)	nt	?	?	nt	3.0%	nt
CC(C)(C)OC(=O)C[C@@H]1C/C=C\C[C@H](CC(=O)NCCO)C(=O)N2CCC[C@@H]2COC1=O	-0.2%	-13.8%	-8.0%	0.3%	5.6%	-16.1%
CCS(=O)(=O)c1ccc2oc(SCC(=O)NC(C)C3CC4CCC3C4)nc2c1 (stereo not drawn)	-1.2%	16.4µM*	?	5.9%	-11.9%	-4.5%
Cc1ccc(S(=O)(=O)NCCC(=O)Nc2nnc(C)s2)cc1	nt	1.4%	-29.4%	0.0%	-7.2%	-4.7%
CC(C)(c1cc(Br)c(O)c(Br)c1)c1cc(Br)c(O)c(Br)c1	?	-27.7%	29.7%	3.3%	26.7µM*	-9.8%
CCOC(=O)c1c(-c2ccc(OC)cc2)csc1NC(=O)COc1ccc2c(C)cc(=O)oc2c1	-1.2%	16.4µM*	23.1µM*	3.0%	1.1%	7.5%
CCc1ccc2oc(-c3ccc(C)c(NC(=O)c4ccc(C#N)cc4F)c3)nc2c1	1.9%	nt	nt	7.1%	nt	8.1%
COc1ccc(NC(=O)Nc2nnc(-c3cccs3)s2)cc1	18.9%	-11.5%	?	1.9%	-13.8%	-7.8%
O=C(CSc1nc2c([nH]c3ccccc32)c(=O)n1-c1ccc(Cl)cc1)NC1CCCCC1	14.5%	14.6µM*	10.3µM*	4.4%	nt	-0.9%
COc1ccc(C(=O)NCc2nnc(SCC(=O)Nc3ccc(F)cc3)n2-c2ccccc2)cc1	1.5%	?	?	3.5%	nt	-0.2%
SMILES	GCN5L2 inh	DT40 TDP1 no CPT	TDP1 cell CPT	TDP1 inh	PLK1 PBD block	VDR inh
Cc1ccc2nc3c(c(Nc4ccccc4)c2c1)CCC3	2.5%	?	?	1.3%	-12.4%	4.5%
Cn1c(=O)c2c(nc(N3CCc4ccccc4C3)n2Cc2ccc(Br)cc2)n(C)c1=O	-1.5%	-7.0%	-11.8%	-6.8%	-0.3%	-1.1%
CC(C)(c1cc(Cl)c(O)c(CN2CCOCC2)c1)c1cc(Cl)c(O)c(CN2CCOCC2)c1	nt	?	-27.8%	nt	3.8%	-6.0%
NC(Cc1ccccc1)C(=O)O (stereo not drawn)	nt	-2.7%	-1.7%	nt	nt	nt
COc1ccc2cnn(CCOc3cc(C)ccc3C(C)C)c(=O)c2c1OC	-9.8%	16.4µM*	16.4µM*	2.6%	-6.1%	-4.7%
CCN(CC1COc2ccccc2O1)C(=S)NCCCN(C)C (stereo not drawn)	-1.3%	18.4µM*	16.4µM*	-2.9%	2.5%	-13.5%
C=CCNc1ncnc2c1ncn2[C@H]1CN(CCc2ccccc2)C[C@@H](CO)O1	nt	-29.1%	?	nt	-5.3%	nt
CCOC(=O)c1c(NC(=O)C(C)NCc2ccco2)sc2c1CCC(C)C2 (stereo not drawn)	1.7%	20.6µM*	?	4.7%	3.4%	-6.7%
COc1ccccc1C(=O)NCCNC(=O)c1ccco1	0.6%	?	?	0.7%	26.7µM*	4.4%
Cc1occc1C(=O)NCc1cccs1	-0.6%	-25.5%	-8.8%	-1.1%	-4.4%	0.7%
COc1ccccc1NC(=S)N(Cc1cccs1)C1CCCC1	-16.1%	6.51µM*	?	2.6%	1.0%	10.6%
COCCCNC(=O)C(C#N)c1nc2ccccc2nc1N1CCN(Cc2ccccc2)CC1 (stereo not drawn)	1.2%	?	23.1µM*	-2.1%	-15.6%	6.7%
O=C(CSC1=NCCN1)Nc1ccccc1[N+](=O)[O-]	-1.7%	20.6µM*	?	1.2%	-9.2%	-4.3%
COc1ccc(NC(=S)Nc2ccc(C)c(Cl)c2)cc1OC	-23.4%	-26.4%	-29.7%	-2.6%	-1.5%	-25.4%
Cc1cc(N/N=C/c2ccc(F)cc2)nc(-n2nc(C)cc2C)n1	-2.7%	3.66µM*	2.91µM*	1.2%	-6.1%	9.9%
